PNC inhibitor: inhibitors of perinucleolar compartment assembly. activity change (PNC), negative = inhibition, % at 10 µM. PC3M PTB-GFP, PNC prevalence imaging, 16 h; active compounds read low. 140,000 tested, 3.1% active. AID 2417;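 active = readout at or below -70, meaning at least 70% loss of cells showing the perinucleolar compartment, a nuclear body marking cancer cells; inconclusive = readout between -30 and a set limit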;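 note: plate controls were DMSO wells for no effect and camptothecin positive control wells for full effect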
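PC3M cells stably expressing PTB-GFP, 750–1000 cells/well, treated 16 h at 37 °C with compound (23 nl of library stock), in duplicate. After paraformaldehyde fixation and Hoechst stain, imaged at 20x; PNC prevalence scored by image analysis.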
ALDH1A1 inh: ALDH1A1 (human) enzyme inhibition; 220,000 tested, 7.3% active; P00352; Purified ALDH1A1, NADH fluorescence, propionaldehyde substrate; Potency, µM (top dose mostly 75.3 µM), for the others: top-dose activity, negative = inhibition, hits mostly inhibitors;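 note: potency is the fitted concentration of half-maximal effect; plate controls were no enzyme wells and a reference inhibitor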
Target sequence (P00352 whole entry, looked up): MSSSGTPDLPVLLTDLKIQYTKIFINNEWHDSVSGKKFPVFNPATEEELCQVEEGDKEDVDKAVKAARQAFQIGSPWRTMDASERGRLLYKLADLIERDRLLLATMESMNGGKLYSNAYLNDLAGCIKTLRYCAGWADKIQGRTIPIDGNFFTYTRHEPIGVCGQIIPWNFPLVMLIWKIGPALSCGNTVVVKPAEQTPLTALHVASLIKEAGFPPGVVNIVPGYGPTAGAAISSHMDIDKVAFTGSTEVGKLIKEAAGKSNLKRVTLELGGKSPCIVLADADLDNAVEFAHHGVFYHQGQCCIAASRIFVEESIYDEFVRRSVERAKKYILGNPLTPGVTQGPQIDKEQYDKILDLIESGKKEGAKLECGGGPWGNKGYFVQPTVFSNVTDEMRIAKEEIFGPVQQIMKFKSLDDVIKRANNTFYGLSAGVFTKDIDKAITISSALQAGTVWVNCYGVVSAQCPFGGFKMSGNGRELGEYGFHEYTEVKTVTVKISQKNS
HPGD block: inhibitors of human 15-hydroxyprostaglandin dehydrogenase (HPGD) | P15428 | purified HPGD, NADH fluorescence kinetic, PGE2 substrate | AID 894 | Potency, µM, for inactives: at the highest dose activity change, negative = inhibition, most hits filed as inhibitors | 150,000 tested, 4.3% active; note: potency is the fitted concentration of half-maximal effect
Target sequence (P15428 whole entry, looked up): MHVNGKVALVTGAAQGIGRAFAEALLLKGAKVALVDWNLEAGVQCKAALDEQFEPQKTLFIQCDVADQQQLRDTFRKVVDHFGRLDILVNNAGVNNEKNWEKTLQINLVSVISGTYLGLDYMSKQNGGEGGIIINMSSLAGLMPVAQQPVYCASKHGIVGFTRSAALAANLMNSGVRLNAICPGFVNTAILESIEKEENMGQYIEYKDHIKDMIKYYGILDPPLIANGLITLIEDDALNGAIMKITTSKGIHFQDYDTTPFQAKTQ
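20 nM HPGD preincubated 15 min at room temperature with compound in 50 mM Tris-HCl pH 8, 0.01% Tween 20. Started with 1 mM NAD+ and 30 uM prostaglandin E2; NADH fluorescence (360/450 nm) read 5 times over 30-s intervals, last minus first.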
LMNA splice mod: LMNA splicing modulation; 200,000 tested, 0.01% active; HeLa LMNA splicing GFP/RFP minigene ratio, 48 h; Potency, µM (highest dose often 46.1 µM), without a hit: at the top dose ratio change, negative = inhibition, actives largely listed as inhibitors; active = well fitted inhibition curve with a large enough effect in the signal ratio, with a control signal flat, not every such curve was filed as active; inconclusive = small, poorly fitted or top-dose-only effect, or effect the other way, or a change in a side signal; the % refers to the signal ratio; note: potency is the fitted concentration of half-maximal effect
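S3 HeLa cells stably expressing lamin A-EGFP splicing minigene plus DsRed2, 600 cells/well, 48 h compound exposure at 37C. Laser-scanning cytometry; analysed as GFP (500-530 nm)/RFP (575-640 nm) total intensity ratio; 0.5% DMSO vehicle.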
ALOX12 inhib: 12-hLO (ALOX12) enzyme inhibition; P18054; purified 12-hLO, xylenol orange hydroperoxide absorbance; Potency, µM (series often up to 57.1 µM), without a hit: at the top dose activity change, negative = inhibition, usual class: inhibitors; 150,000 tested, 0.12% active; AID 1452; active = well fitted inhibition curve with a large enough effect; inconclusive = small, poorly fitted or top-dose-only effect; note: potency is the fitted concentration of half-maximal effect; nearly all actives have a fitted effect of over 55% in size
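150 nM 12hLO, 25 mM Hepes pH 7.0 + 0.01% Triton X-100; cpd preinc 15 min RT; 40 uM arachidonic acid, 30 min RT; Fe-XO 30 min; A573/A405 ratio as read-out.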
Starred values were filed as active, the others as inactive; [ ] = dose if it differs, or a comment. This is a sample that favours compounds with a hit; in the whole collection about 10% have one here. Unless noted, calls come from the whole dose curve; as a rule, active = well fitted inhibition curve with a large enough effect (not every such curve was filed as active); inconclusive = small, poorly fitted or top-dose-only effect, or another doubt; inactive = no such curve, though single readings can be large or run the other way. Unless noted, % is set by controls: 0 for no effect and ±100 for the full control effect.

How did Clc1ccc(-n2c(SC/C=C/c3ccccc3)nnc2-c2cccnc2)cc1 do in these assays?
PNC inhibitor: inconclusive; ALDH1A1 inh: inconclusive; HPGD block: -12%; LMNA splice mod: -12%; ALOX12 inhib: 3%

Results for CCOC(=O)c1nn(-c2cccc(C)c2)c2nc(-c3ccccc3)c(C#N)c(=O)n12 ?
PNC inhibitor: -117*; ALDH1A1 inh: inconclusive; HPGD block: inconclusive; LMNA splice mod: inconclusive; ALOX12 inhib: -12%

Results for Cc1cc(CN(C)C(=O)CC2C(=O)NCCN2Cc2c(F)cccc2Cl)n[nH]1 (stereo not drawn) ?
ALDH1A1 inh: 16µM*

How did Cc1cc(=O)n(Cc2cccc(F)c2)c2c1c(C)nn2-c1cccc(F)c1 do in these assays?
LMNA splice mod: 7%[46 µM]

How did O=C(NCc1ccco1)c1c(F)cccc1Cl do in these assays?
PNC inhibitor: -19; ALDH1A1 inh: -9%; HPGD block: 14µM*; LMNA splice mod: -8%; ALOX12 inhib: -2%

Results for COc1ccc(C2c3cc(OC)c(OC)cc3Cc3c4cc(OC)c(OC)cc4cc[n+]32)cc1OC (stereo not drawn) ?
ALDH1A1 inh: -2%; HPGD block: -10%

What do the screens show for `O=[N+]([O-])c1nn(-c2ccc3c(c2)OCCO3)n(O)c1=Nc1ccccc1`?
PNC inhibitor: inconclusive; ALDH1A1 inh: 11µM*; HPGD block: -3%; LMNA splice mod: inconclusive; ALOX12 inhib: -1%

Results for Cc1cc(Cl)ccc1Oc1ncnc2oc(-c3ccccc3)cc12 ?
PNC inhibitor: -94*; ALDH1A1 inh: inconclusive; HPGD block: inconclusive; LMNA splice mod: 3%[0.0737 µM]; ALOX12 inhib: 1%

What do the screens show for `O=C(O)CCSCc1ccccc1`?
ALDH1A1 inh: 2%[13.5 µM]; HPGD block: -10%; ALOX12 inhib: -2%[11.4 µM]

Results for N#Cc1ccc(Oc2ccc(NC(=O)C3CC=CCC3C(=O)O)cc2)cc1 (stereo not drawn) ?
ALDH1A1 inh: 0.5µM*; LMNA splice mod: 7%[46 µM]

How did Cc1cc(C)c2c(CC(=O)O)coc2c1 do in these assays?
PNC inhibitor: -9; ALDH1A1 inh: -4%; HPGD block: 20µM*; LMNA splice mod: 0%; ALOX12 inhib: 0%

Results for COc1ccccc1-n1c(SCC(=O)Nc2cccc3ccccc23)nc(O)cc1=O ?
PNC inhibitor: 79; ALDH1A1 inh: inconclusive; HPGD block: -16%; LMNA splice mod: 16%; ALOX12 inhib: -17%

How did Cc1ccc(S(=O)(=O)c2nnn(-c3ccc(F)c(Cl)c3)c2N)cc1 do in these assays?
LMNA splice mod: 17%[46 µM]

Results for COc1ccccc1N1CCN(C(=O)c2c(-c3ccccc3Cl)noc2C)CC1 ?
PNC inhibitor: -20; ALDH1A1 inh: -5%; HPGD block: -1%; LMNA splice mod: -10%; ALOX12 inhib: 1%

Results for O=C(CSc1nc(O)cc(=O)[nH]1)C1CC1 ?
PNC inhibitor: -123*; ALDH1A1 inh: inconclusive; HPGD block: 18µM*; LMNA splice mod: -3%; ALOX12 inhib: 4%

How did CCOc1cc(/C=C2/NC(=S)NC2=O)ccc1OCc1ccc([N+](=O)[O-])cc1 do in these assays?
PNC inhibitor: 34; ALDH1A1 inh: 2%; HPGD block: -9%; LMNA splice mod: -4%; ALOX12 inhib: 0%

How did c1ccc(-c2nc(CSc3nnnn3-c3ccccc3)cs2)cc1 do in these assays?
PNC inhibitor: inconclusive; ALDH1A1 inh: 14µM*; HPGD block: -8%; LMNA splice mod: inconclusive; ALOX12 inhib: -15%

What do the screens show for `CCOC(=O)C1=C(N)OC2=C(C(=O)CC(C)(C)C2)C1c1ccc(CC)s1` (stereo not drawn)?
ALDH1A1 inh: 6%

What do the screens show for `CCOc1ccc(C(C)=O)cc1COC(=O)C1=COCCO1`?
PNC inhibitor: 21; ALDH1A1 inh: 14µM*; HPGD block: -18%; LMNA splice mod: 20%; ALOX12 inhib: 3%

How did Cc1ccc(Cn2nnc3c(=O)[nH]c(C4CCN(S(=O)(=O)c5cc(C)ccc5C)CC4)nc32)cc1 do in these assays?
PNC inhibitor: 44; ALDH1A1 inh: -6%; HPGD block: 22µM*; LMNA splice mod: inconclusive; ALOX12 inhib: -9%

How did COc1ccc2c(c1)C(=O)[C@H](OC(=O)Nc1ccc(OC(F)F)cc1)[C@@H](c1ccc(OC)c(Br)c1)O2 do in these assays?
ALDH1A1 inh: 4%; HPGD block: -8%

How did CCOC(=O)c1c(/N=C/N(C)C)sc(/C=N/Nc2ccccc2)c1-c1ccccc1 do in these assays?
PNC inhibitor: inconclusive; ALDH1A1 inh: 25µM*; HPGD block: -6%; LMNA splice mod: inconclusive; ALOX12 inhib: -6%

How did CC(C)(CO[C@H]1C[C@H]2CC[C@@]1(C)C2(C)C)[N+](=O)[O-] do in these assays?
ALDH1A1 inh: 17%[13.5 µM]; HPGD block: -12%; ALOX12 inhib: 1%[11.4 µM]

How did CN1CCN(c2ncc3nc(-c4cccc(C#N)c4)c(=O)n(CCC#N)c3n2)CC1 do in these assays?
ALDH1A1 inh: inconclusive; LMNA splice mod: -8%

How did O=C(COC(=O)c1ccccc1C(=O)c1ccc(Cl)c([N+](=O)[O-])c1)NC1CCCCCC1 do in these assays?
PNC inhibitor: -22; ALDH1A1 inh: 14µM*; HPGD block: -17%; LMNA splice mod: inconclusive; ALOX12 inhib: 1%

Results for Cc1nc2ncnn2c(C)c1CCC(=O)N1CCc2ccccc2C1 ?
PNC inhibitor: 4; ALDH1A1 inh: 2.2µM*; HPGD block: -6%; LMNA splice mod: inconclusive; ALOX12 inhib: -1%

Results for CN1CCN(C(=O)/C(=C/c2ccc(F)cc2)c2ccsc2)CC1 ?
ALDH1A1 inh: -9%; LMNA splice mod: -24%[46 µM]

What do the screens show for `Cc1ccc(-c2nc3ncccn3c2Nc2ccc3c(c2)OCO3)o1`?
PNC inhibitor: -119*; ALDH1A1 inh: inconclusive; HPGD block: -20%; LMNA splice mod: -3%; ALOX12 inhib: -5%

What do the screens show for `COc1ccc(-c2nn(CCC(=O)O)cc2/C=C2\SC(N)=NC2=O)cc1OC`?
PNC inhibitor: -25; ALDH1A1 inh: 1%; HPGD block: 3.2µM*; LMNA splice mod: -12%; ALOX12 inhib: -1%

Results for Cc1ccc(CN2C(=O)C(C)(C)Oc3ccc(C(=O)N4CCCCC4)cc32)cc1 ?
PNC inhibitor: 0; ALDH1A1 inh: 4%; HPGD block: 32µM*; LMNA splice mod: -1%; ALOX12 inhib: -8%

Results for Cc1cnc(C(=O)N2CCCC(C(=O)c3ccc(C(C)(C)C)cc3)C2)cn1 (stereo not drawn) ?
ALDH1A1 inh: 13µM*

Results for O=C(O)c1cccc(NC(=S)NCc2ccccc2)c1 ?
ALDH1A1 inh: 12%; LMNA splice mod: 13%[46 µM]

What do the screens show for `CN1C(=O)c2ccc(C(=O)NC3CCCCC3)cc2C1=O`?
PNC inhibitor: 16; ALDH1A1 inh: inconclusive; HPGD block: -11%; LMNA splice mod: 5%; ALOX12 inhib: 5%

Assay outcomes as filed in PubChem.
